FUS suppressor: FUS proteinopathy suppression in yeast. S. cerevisiae FUS-expressing, growth rescue, OD600, 24 h. Potency, µM (titrated, usually from 76.6 µM), hits mostly activators. actives 0.24% (n = 390,000); also: nearly all actives have a fitted effect of over 55% in size
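Galactose (2%) drives FUS expression in yeast precultured in raffinose; seeding density OD 0.005. Test compounds incubated 24hr at 30C and 99% humidity before absorbance at 600 nm was measured.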
aSyn yeast inh: inhibitors of alpha-synuclein toxicity in yeast; Yeast expressing alpha-synuclein, growth rescue, BacTiter-Glo, 24 h; Potency, µM (highest dose often 46.1 µM), usual class: activators; actives 0.14% (n = 370,000); also: nearly all actives have a fitted effect of over 65% in size
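Rescue of yeast growth: cells expressing toxic alpha-synuclein, induced in galactose at OD600 0.02, incubated with compound 24 h at 30 C. ATP luminescence quantified growth; inhibitors of toxicity appear as activators.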
uPA surface inh: blocks generation of uPA at the cell surface. cell surface uPA generation assay, qHTS. Potency, µM (series often up to 38.3 µM), hits mostly inhibitors. actives 0.31% (n = 330,000). AID 540303; active = well fitted inhibition curve with a large enough effect; inconclusive = small, poorly fitted or top-dose-only effect; inactive = no such curve, though single readings can be large or run the other way; tested in mouse RAW 264.7 cells; also: nearly all actives have a fitted effect of over 55% in size
TDP43 rescue: TDP-43 toxicity inhibition in yeast; TDP-43 expressing yeast growth rescue, BacTiter-Glo, 24 h; Potency, µM (titrated, usually from 46.1 µM), hits mostly activators; actives 1.8% (n = 410,000); AID 652104; also: nearly all actives have a fitted effect of over 50% in size
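Readout is BacTiter-Glo luminescence of cell growth, so inhibitors register as activators. TDP-43-expressing yeast at OD600=0.02 in galactose medium, after raffinose pregrowth to mid-log, were incubated with compound for 24 hr at 30 deg C.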
Chronic BCR inh: blocks chronic active B-cell receptor signaling; ABC-DLBCL IkBa-CBG/CBR reporter, luminescence ratio, 4 h; Potency, µM (titrated, usually from 46.1 µM), hits mostly inhibitors; actives 0.05% (n = 340,000); active = well fitted inhibition curve with a large enough effect in the signal ratio, with a control signal flat, not every such curve was filed as active; inconclusive = small, poorly fitted or top-dose-only effect, or effect the other way, or a change in a side signal; the % refers to the signal ratio
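Doxycycline induced both beetle luciferases in TMD8 lymphoma cells; IKK-driven degradation limits the IkappaBalpha-fused green signal, while red luminescence normalises for cell number and nonspecific effects. Compounds tested up to 46 uM, 4 hrs.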
Abeta rescue: compounds reversing amyloid beta toxicity in yeast; actives 0.063% (n = 410,000); yeast expressing A-beta42, growth rescue, OD600, 48 h; response scale: 0% DMSO, 100% iron-clioquinol control; Potency, µM (series often up to 46.1 µM), most hits filed as activators; AID 1347071; also: nearly all actives have a fitted effect of over 55% in size
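Yeast growth medium received pinned compounds, then yeast cells expressing toxic A-beta were added; plates incubated at 30 C for 48 hr. Growth read as absorbance at 600 nm, normalized to DMSO and equimolar FeCl3 plus clioquinol controls.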
Hits are given with their value; n = inactive; u = inconclusive; x = no result shown; [ ] = dose if it differs, or a comment. An excerpt weighted towards active compounds, which were near 2.3% of everything screened. Unless noted, calls follow the shape of the dose curve; as a rule, active = well fitted curve in the direction sought with a large enough effect; inconclusive = small, poorly fitted or top-dose-only effect, or another doubt; inactive = no such curve, though single readings can be large; an effect the other way counts as inactive or inconclusive.

SMILES	FUS suppressor	aSyn yeast inh	uPA surface inh	TDP43 rescue	Chronic BCR inh	Abeta rescue
O=C(NCCc1csc(-c2cccc(F)c2)n1)c1ccco1	n	n	n	n	n	n
Cc1c(C)n(C(=O)CSc2nc3ccccc3[nH]2)c2ccccc12	n	n	n	n	u	n
CN(C)/C=N/n1cnc2ccccc2c1=O	n	n	n	n[1.82 µM]	u	n
Cc1cccc(N=Nc2ccc(O)c3ncccc23)c1	n	u	n	u	u	u
CCCCNC(=O)C1(C)CCCCN1C(=O)c1ccc2c(c1)C(C)(C)CCC2(C)C (stereo unspecified)	n	n	x	20µM	x	n
Cc1cc(S(=O)(=O)Nc2ccc3ccccc3c2)c(C)s1	n	17.8µM	x	u	n	n
O=C(NN1CCOCC1)c1ccc(Br)cc1	n	n	n	n	x	n
C=Cc1ccc(Cn2c(=O)n(-c3ccccc3C)c(=O)c3c4c(sc32)CN(C(C)=O)CC4)cc1	u	x	x	u	x	n
CCc1ccccc1NC(=S)N=Nc1c(O)n(C)c2ccc(S(=O)(=O)N3CCOCC3)cc12	n	n	n	n	18µM	n
O=C(NCc1ccccc1)C1CCC(CNS(=O)(=O)c2ccc(Br)s2)CC1 (stereo unspecified)	n	x	x	n	x	n
Cc1ccc(N2CCN(C(=O)c3ccc4c(Cl)c5c(nc4c3)CCCC5)CC2)c(C)c1	n	x	x	n	x	n
O=C(C1CC1)N1CCN(c2nc3c(Cl)cccc3s2)CC1	n	x	x	u	n	n
Cc1ccc(NC(=O)c2ccc(S(=O)(=O)N3CC(C)CC(C)C3)cc2)cc1S(=O)(=O)N1CCOCC1 (stereo unspecified)	n	n	n	n	x	n
CCOC(=O)C1=C(C)NC2=C(C(=O)CCC2)C1c1ccc(O)c(OCC)c1 (stereo unspecified)	x	n	n	n	n	n
COc1ccc(NC(=O)Nc2ccc(F)c(Cl)c2)cc1	n	n	n	n	u	n
CCN(CC)c1ncnc2c1sc1nc(C)cc(C)c12	n	n	n	22µM	u	n
Fc1cccc(Nc2ncnc3sccc23)c1	n	n	n	20µM	n	n
CCOc1nc(Nc2ccc(OC)c(Cl)c2)nc(OCC)n1	n	n	n	14.1µM	n	n
COC(=O)C1=C(C(=O)OC)SC(=C2C(=S)C(C)(C)N(C(=O)C(C)C)c3ccccc32)S1	n	u	n	3.2µM	n	n
Cc1cc(N2CCOCC2)nc(SCC(=O)OCc2ccccc2)n1	n	n	n	n	n	n
Cc1[nH]c2ccccc2c1C(c1ccncc1)N1CCN(c2ccccn2)CC1 (stereo unspecified)	n	n	n	n[9.22 µM]	u	n
COc1ccccc1Cc1c(-c2ccc(F)cc2)nc2c(C)cc(Br)cn12	n	n	x	u	x	n
Cc1nn(-c2ccccc2)c2c1N(CCCC(=O)NCc1ccc(N(C)C)cc1)C(=O)CS2	n	x	x	n	x	n
CCCCn1nnnc1C(c1ccccc1)N1CCN(c2ccc(C)cc2)CC1 (stereo unspecified)	n	n	x	35.5µM	x	n
CC(=O)Nc1sc2c(c1-c1nc3ccccc3s1)CN(C(C)C)CC2	n	x	2µM	x	u	n
SMILES	FUS suppressor	aSyn yeast inh	uPA surface inh	TDP43 rescue	Chronic BCR inh	Abeta rescue
Cc1csc2ncc(C(=O)NCc3ccc4c(c3)OCO4)c(=O)n12	n	n	n	10µM	n	n
COc1ccc(C(CNC(=O)c2ccc(N3CCCC3=O)cc2)N(C)C)cc1 (stereo unspecified)	n	n	n	n	n	n
COc1cccc(C(O)c2nc(-c3cc(F)cc(F)c3)cs2)c1 (stereo unspecified)	n	u	x	16µM	x	u
Cc1c(C(=O)N2CCOCC2)[nH]c2c1C(=O)CC(c1ccc(Cl)cc1)C2 (stereo unspecified)	u	n	n	n	u	n
CCCCC(=O)NC(c1ccco1)c1cc(Cl)c2cccnc2c1O (stereo unspecified)	n	u	n	u	u	u
CC1CC(C)CN(C(=O)C(NS(=O)(=O)c2ccc(Br)s2)c2ccccc2)C1 (stereo unspecified)	n	n	n	14.1µM	u	n
CC(=O)C1=C(C)NC(=O)CC1c1ccccc1Cl (stereo unspecified)	n	n	n	n	n	n
CCOc1ccccc1C(=O)Nc1cc2c(cc1N1CCCCC1)n(C)c(=O)n2C	n	x	x	31.6µM	x	n
O=C1C=C(Nc2ccc(Cl)cc2Cl)CC(c2ccco2)C1 (stereo unspecified)	n	n	n	u	13µM	n
Cc1cccc(NC(=O)C2CCN(S(=O)(=O)c3c(C)c(C)cc(C)c3C)CC2)n1	u	n	n	n	u	n
CCOc1ccc2cc(/C=C/C(=O)c3ccco3)c(Cl)nc2c1	n	n	n	7.94µM	u	n
COc1ccc(-c2nc(CSCC(=O)N3CCN(c4ccccc4)CC3)c(C)o2)cc1	n	x	x	n	x	n
O=C(N/N=C/c1cc([N+](=O)[O-])ccc1O)C1CCCCC1	n	3.98µM	n	n	n	n
O=S1(=O)C[C@@H](O)[C@@H](Nc2ccccc2)C1	n	n	n	n	n	n
CCCOc1ccc(CNC(=O)CCCN2C(=O)CSc3c2c(C)nn3-c2ccccc2)cc1	u	x	x	18µM	x	n
CCc1ccc2oc(=O)cc(CN3CCN(c4ccc(F)cc4)CC3)c2c1	n	n	n	n	u	n
CNc1nc(N)c([N+](=O)[O-])c(Nc2ccccc2OC)n1	n	n	n	2.51µM	n	n
COc1ccc(NC(=S)N2CCC3CC2c2c(Cl)cccc23)c(OC)c1 (stereo unspecified)	n	n	x	14µM	x	n
CC(=O)Nc1ccc(CN2C(=O)C(Cc3ccccc3)ON=C2c2ncccc2C)cc1 (stereo unspecified)	n	n	x	n	x	n
C=CCn1c(SCc2ccc(C#N)cc2)nnc1-c1ccco1	n	x	x	x	x	x
O=C(OC1CCOC1=O)c1ccc(N2CCCC2)c([N+](=O)[O-])c1 (stereo unspecified)	n	n	n	x	n	n
CC1CCCCN1C(=O)CSc1c2c(nc3cc(Cl)ccc13)CCCC2 (stereo unspecified)	n	x	x	n	x	n
COc1ccc(Cl)cc1C(=O)NCc1cnn(C)c1C	n	n	n	n	n	u
COc1ccc2sc(-c3ccc(SC)cc3)c(C#CCO)c2c1	n	n	n	n	u	n
CCCOc1ccc(CCC(=O)O)cc1	n	n	n	14µM	u	n
Cc1ccc(CNCc2ccc3c(c2)OCO3)cc1	n	n	n	n	n	n
Cn1c(SCc2nc(-c3ccc(Cl)cc3)no2)nnc1-c1ccco1	n	n	n	12.6µM	n	n
Cc1ccc(S(=O)(=O)CCC(=O)c2ccc(O)cc2O)cc1	n	n	n	14µM	u	n
CCOC(=O)c1nc(NCCc2ccccc2)sc1C	n	n	n	13µM	u	n
